In all, about 96,000 compounds went through this assay and about 19,000 (20%) were called active.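 The calls were made as follows: active = blocking of liver enzyme CYP2C9 beyond about 50% at 5 µM (limit read from the data); inactive = the rest.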 The list is a sample of the results.

Cytochrome P450 2C9 (Homo sapiens), sequence (P11712 whole entry, looked up): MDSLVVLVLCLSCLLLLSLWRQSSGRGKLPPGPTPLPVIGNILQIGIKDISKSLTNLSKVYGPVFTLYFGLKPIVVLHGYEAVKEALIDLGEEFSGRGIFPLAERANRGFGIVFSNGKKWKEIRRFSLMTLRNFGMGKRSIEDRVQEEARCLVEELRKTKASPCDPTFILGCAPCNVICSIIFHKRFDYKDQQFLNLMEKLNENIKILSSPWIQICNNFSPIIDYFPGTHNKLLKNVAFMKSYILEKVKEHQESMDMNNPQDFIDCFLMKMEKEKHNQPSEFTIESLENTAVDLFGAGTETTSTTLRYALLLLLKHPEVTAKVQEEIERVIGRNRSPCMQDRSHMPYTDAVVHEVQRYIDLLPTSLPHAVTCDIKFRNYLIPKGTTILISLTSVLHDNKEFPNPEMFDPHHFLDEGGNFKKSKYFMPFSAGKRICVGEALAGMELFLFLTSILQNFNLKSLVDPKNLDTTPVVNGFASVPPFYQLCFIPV

The test addresses Cytochrome P450 2C9 (Homo sapiens) (UniProt P11712). Nature of the test: blockers of cytochrome P450 2C9 activity – biochemical, luminescence, ADME assay, primary screen (AID 777). The settings on record: CYP2C9 Supersomes, luciferin-H conversion, at 5 µM, hits give high values.
Take `CCNS(=O)(=O)c1ccc(NC(=O)Nc2cccc(C(F)(F)F)c2)cc1`: the inhibition – broadly, the change of the read-out against control, counted positive when it falls – was 34.1% (inactive). The same measure for `CC(=O)NC(Cc1ccc(F)cc1)C(=O)O` (stereo unspecified): 6.7% (inactive); for `COC(=O)C1=C(C)N(C)C(C)=C(C(=O)OC)C1c1cccc(Br)c1`: 93.8% (active); for `CC(C(=O)N1CCOCC1)N1c2cccc3cccc(c23)S1(=O)=O` (stereo unspecified): -30.6% (inactive). The same measure for `COc1cc(OC)c(C(=O)NC2CC(C)(C)NC(C)(C)C2)cc1OC`: -0.9% (inactive).

`COc1cc(C2C(C(=O)c3ccc(C)o3)=C(O)C(=O)N2Cc2cccnc2)ccc1O` (stereo unspecified): the inhibition was 19.4% (inactive).

Take `CCNS(=O)(=O)c1ccc(NC(=O)Nc2cccc(OC)c2)cc1`: the inhibition is 59.5% (active).

As to `O=C(Nc1ccccc1Cl)O/N=C(/c1ccccc1)c1ccccn1`, the inhibition was 22.2% (inactive). In the case of `c1ccc2c(CNn3cnnc3)cccc2c1`, the inhibition is -2.3% (inactive). `CC1=C(C(=O)Nc2ccc(Cl)cc2)C(c2ccco2)NC(=O)N1` (stereo unspecified): the inhibition was 0.4% (inactive). Under `CCOc1nc(NCCN2CCOCC2)nc(Nc2ccc(C)cc2)n1` stands 13% (inactive); under `O=C(NC1CC2CCCC(C1)N2C(=O)N1CCCCC1)C1CCCCC1` (stereo unspecified), 25.5% (inactive); under `CCCC(=O)N1c2ccc(-c3csc(N)n3)cc2CC1C` (stereo unspecified), 34.6% (inactive). The same measure for `COc1ccc(NC(=O)C(CC(C)C)NS(=O)(=O)c2ccc3c(c2)CCN3C(C)=O)cc1OC` (stereo unspecified): 7.4% (inactive); for `CCn1c2ccccc2c2cc(NC(=S)N3CCOCC3)ccc21`: -46.3% (inactive); for `Cc1ccc(C(=O)NCCNS(=O)(=O)c2ccccc2)cc1`: 60% (active). Under `Cc1nc2c(-c3ccc(F)cc3)c(C)nn2c(C)c1CCC(=O)N1CCN(c2ccccn2)CC1` stands 13.1% (inactive); under `Cc1cc(Cl)ccc1N1C(=O)CC(SCCC(=O)O)C1=O` (stereo unspecified), 35.2% (inactive). In the case of `Cc1cccc(N2C(=O)SC(N(CC(=O)O)c3cccc(C)c3)C2=O)c1` (stereo unspecified), the inhibition was 30.8% (inactive). The same measure for `CCC(C)OC(=O)C(C)Oc1ccc(-c2ccccc2)cc1` (stereo unspecified): 79.9% (active). The same measure for `CCOC(=O)CNC(=O)CSc1nnc(-c2cccc(OC)c2)n1CC`: 9.9% (inactive); for `Cc1ccnc(NC(=O)c2ccc(NC(=O)c3ccco3)cc2)c1`: -0.6% (inactive); for `COc1ccc(C2C(C(=O)N3CCN(c4ccc(OC)cc4)CC3)c3ccccc3C(=O)N2C)cc1` (stereo unspecified): 1.9% (inactive). For the compound `CCCC(C)C(=O)Nc1ccc(NC(C)=O)cc1` (stereo unspecified), the inhibition was 9.5% (inactive). The same measure for `NC(=O)C1(N2CCCCC2)CCN(C(=S)Nc2ccc(Cl)cc2)CC1`: 20.5% (inactive); for `O=C(NCCCN1CCN(C2CCCCC2)CC1)Nc1ccccc1C(F)(F)F`: 0.7% (inactive); for `O=C(CCN1C(=O)c2ccncc2C1=O)Nc1ccc2c(c1)OCCO2`: -3.9% (inactive). In the case of `CCn1c2ccccc2c2cc(NC(=O)C/C(C)=N/NC(=O)c3ccccc3N)ccc21`, the inhibition was -17.8% (inactive).

Regarding `O=C(CN1C(=O)C2C3C=CC(C3)C2C1=O)NCC1COc2ccccc2O1` (stereo unspecified), the inhibition is -1.1% (inactive). Under `CC1(C)Cc2c(C#N)c(SCc3nc4ccccc4[nH]3)nc(N3CCOCC3)c2CO1` stands 96.2% (active); under `O=C(Nc1ccc(S(=O)(=O)N2CCc3ccccc3C2)cc1)c1ccccc1`, 1.2% (inactive); under `COc1cccc(N(CC(=O)NC2CCCC2)C(=O)Cn2nnc(-c3ccc(C)cc3)n2)c1`, 59.1% (active). For `COC(=O)c1sccc1NC(=O)CSc1ccccc1NS(=O)(=O)c1cc(Cl)ccc1Cl`, the inhibition was 84.2% (active). Under `COc1ccc(NC(=O)C(NC(C)=O)C(=O)NCc2ccccc2Cl)cc1` (stereo unspecified) stands 37.2% (inactive). Under `CCCCNC(=O)C1CCCN(S(=O)(=O)c2ccc(S(=O)(=O)NCC(C)C)cc2)C1` (stereo unspecified) stands 46% (inactive); under `CC(=O)c1c(C)[nH]c(C(=O)NCCCN2CCCC2)c1C`, -3.6% (inactive). The same measure for `Cc1nn(C)cc1/C=N/NC(=O)c1sc2ccccc2c1Cl`: 23.6% (inactive); for `O=C(CN1CCN(S(=O)(=O)c2ccc(Cl)s2)CC1)NCc1ccc(Cl)cc1`: 55.1% (active); for `CCc1c(O)nc(SCC(=O)Nc2ccccc2)n(C(C)CC)c1=O` (stereo unspecified): 11.7% (inactive). Consider `CCN(CC)Cc1cc(C(C)=O)ccc1O`, for which the inhibition was -7.4% (inactive). Consider `O=C(Nc1ccccc1)c1ccccc1NC(=O)C(F)(F)F`, for which the inhibition was 74.8% (active). The same measure for `Cc1cc(=O)[nH]c(SCc2cc(Cl)ccc2OC(F)F)n1`: 76.4% (active). In the case of `Cc1cc(C)cc(NS(=O)(=O)c2ccc(Oc3ncc(C(F)(F)F)cc3Cl)cc2)c1`, the inhibition is 47.2% (inactive). Under `CON(C)S(=O)(=O)c1ccc2c(c1)NC(=O)C1CCCN21` (stereo unspecified) stands 44% (inactive). The same measure for `CC1CCN(C(=O)CN(c2ccc(Oc3ccccc3)cc2)S(C)(=O)=O)CC1`: 50.7% (active); for `CCc1ccc(-c2nnn(Cc3nn[nH]n3)n2)cc1`: 23.5% (inactive); for `Cc1[nH][nH]c(=O)c1N=Nc1ccccc1`: 25.4% (inactive). Turning to `Cc1ccccc1OCC(=O)NCC(=O)OCC(=O)c1ccc2ccccc2c1`, the inhibition was -61.4% (inactive). Take `COc1ccc(C(=O)Nc2nncs2)c(OC)c1`: the inhibition was -1.4% (inactive). Take `CCCC1CC(C)(C(=O)Cn2[nH]c(=O)ccc2=O)OC1=O` (stereo unspecified): the inhibition is -20.1% (inactive).

For `Cn1nc([N+](=O)[O-])nc1Sc1ccc(C(C)(C)C)cc1`, the inhibition was 12.1% (inactive). Under `Cc1occc1C(=O)NNC(=S)NCC(C)C` stands 12.4% (inactive); under `O=C(Nc1ccccc1N1CCN(C(=O)c2ccccc2)CC1)c1ccc2c(c1)OCO2`, 83.3% (active). Under `C=CCCC(=O)Nc1nc(C)c(-c2csc(Nc3ccc(Cl)cc3)n2)s1` stands 38.2% (inactive); under `CCOC(=O)CSc1nc2c(c(=O)n(Cc3ccccc3Cl)c(=O)n2C)n1C`, -7.5% (inactive).

With `Cc1ccc(C2=NN(C)c3nc4ccccc4n3C2)cc1`, the inhibition is 6.9% (inactive). The same measure for `O=C(CCCN1C(=O)CCC1=O)Nc1ccc(Cl)c(C(F)(F)F)c1`: -25.8% (inactive). Under `CC1=C(C)CC(C(=O)NNC(=O)c2ccccc2O)C(C(=O)O)C1` (stereo unspecified) stands 21.8% (inactive); under `OC(COc1ccc2c(c1)CCC2)CN1CCN(c2cccc(Cl)c2)CC1` (stereo unspecified), -14.4% (inactive); under `CCC(=O)Nc1ccccc1C(=O)N1CCN(Cc2ccccc2)CC1`, 15.3% (inactive). Under `COc1ccc(-n2c(SCC(=O)NCc3cccs3)nnc2-c2ccoc2C)cc1` stands 66.1% (active).

The values above are taken from PubChem BioAssay AID777 (Sanford-Burnham Center for Chemical Genomics, 2007).
